The record followed here is the supplement of paper PMC10498489.

Structures are written as SMILES. The campaign covered roughly 2,300 compounds. About 330 (14%) showed activity. Only a sample is shown. Unmarked numbers belong to inactive results.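 The calls were made as follows: active = median modified Z-score above 1.96; inactive = 1.96 or below.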

This experiment has as its system HepG2 Srxn1-GFP reporter cells (+30 nM CDDO-Me). Kind of experiment: Srxn1-GFP intensity median modified Z-score relative to plate median; higher = stronger NRF2 / oxidative stress reporter activation, active = hit call of the paper. The note with it: 10 µM; exposure time: 24h. Summed up:
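The per-plate modified Z-score of GFP intensity, taken as a median across replicates, is what each value represents. Three replicate plates of HepG2 Srxn1-GFP BAC reporter cells were exposed for 24 h to an NRF2 activator at 30 nM combined with compound at 10 μM (≤0.1% DMSO). Cytoplasmic GFP per cell was read from confocal images, excluding any with under 100 cells, and scaling used 1.4826 × median absolute deviation.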
With `N#CCSc1nnc(-c2ccc(Br)cc2)n1C1CCCCC1`, the “Srxn1-GFP intensity median modified Z-score” value is 1.88.
As for `N=c1nc(-c2cc(Cl)ccc2Cl)[nH]c(=N)[nH]1` [euspeclibcmpd1188], the “Srxn1-GFP intensity median modified Z-score” value is 0.145.
The result for `O=c1cc(-c2ccccc2)oc2c(O)c(O)ccc12` [euspeclibcmpd2237] reads 4.14 (active); that for `Cc1cc(=O)c(C(=O)NC(C(=O)NC2C(=O)N3C(C(=O)O)=C(CSc4nnnn4C)CSC23)c2ccc(O)cc2)c[nH]1` (stereo unspecified) [euspeclibcmpd2006], -0.441.
To `CSC1(CNC(=O)Nc2cnn(C)c2Cl)CC1` belongs 1.35.
To `CCCCC1=NC2(CCCC2)C(=O)N1Cc1ccc(-c2ccccc2-c2nn[nH]n2)cc1` [euspeclibcmpd676] belongs -0.243.
For `CCCCC/C=C/CCC(=O)N[C@H]1[C@H](Oc2c3cc4cc2Oc2ccc(cc2Cl)[C@@H](O[C@@H]2O[C@H](CO)[C@@H](O)[C@H](O)[C@H]2NC(C)=O)c2[nH]c(O)c(c5ccc(O)c(c5)c5c(OC6O[C@H](CO)[C@@H](O)[C@H](O)[C@@H]6O)cc(O)cc5c(=C(O)O)[nH]c2O)NC(=O)[C@@H]4NC(=O)[C@H]2NC(=O)C(Cc4ccc(c(Cl)c4)O3)NC(=O)[C@H](N)c3ccc(O)c(c3)Oc3cc(O)cc2c3)O[C@H](CO)[C@@H](O)[C@@H]1O` (stereo partly specified) [euspeclibcmpd852], the “Srxn1-GFP intensity median modified Z-score” value is -0.162.
To `CC1CN(C(=O)CSc2nc3ccc(Br)cc3c3nc(=O)c(-c4ccccc4)nn23)CC(C)O1` (stereo unspecified) belongs 2.28 (active); to `CCC(C)C(=N)C1NC(C(=O)NC(CC(C)C)C(=O)NC(CCC(=O)O)C(=O)NC(C(=O)NCCCCC2NC(=O)C(CC(N)=O)NC(=O)C(CC(=O)O)NC(=O)C(Cc3c[nH]cn3)NC(=O)C(Cc3ccccc3)NC(=O)C(C(C)CC)NC(=O)C(CCCN)NC2=O)C(C)CC)CS1` (stereo not drawn) [euspeclibcmpd30], -0.458.
As for `COc1ccc(-c2c(O)c3c(OC)c4c(cc3oc2=O)OC(C)(C)C=C4)cc1` [euspeclibcmpd1515], the “Srxn1-GFP intensity median modified Z-score” value was 0.81.
For the molecule `COc1cc2[nH]c(N3CCN(C(=O)c4ccco4)CC3)nc(=N)c2cc1OC` [euspeclibcmpd1302], the “Srxn1-GFP intensity median modified Z-score” value is -0.393.
The result for `C#C[C@]1(OC(C)=O)CCC2C3CCC4=C[C@@H](OC(C)=O)CCC4C3CC[C@@]21C` (stereo partly specified) [euspeclibcmpd896] reads 2.28 (active).
The result for `CC(=O)O[C@]1(C(C)=O)CCC2C3=CC(C)=C4CC(=O)CCC4(C)C3CCC21C` (stereo partly specified) [euspeclibcmpd180] reads 0.562.
The result for `CC(C)Cn1cnc2c(=N)[nH]c3ccccc3c21` [euspeclibcmpd542] reads -0.55.
In the case of `CNCCCN1c2ccccc2Sc2ccccc21`, the “Srxn1-GFP intensity median modified Z-score” value is 2.13 (active).
The result for `COC(=O)C(NC(=O)CCCCn1cnc2c(N)ncnc21)C(C)C` (stereo unspecified) reads 1.19; that for `CC=CC1=C(C(=O)O)N2C(=O)C(NC(=O)C(N)c3ccc(O)cc3)C2SC1` (stereo unspecified) [euspeclibcmpd754], 0.0492.
To `CC[C@H](CCC(C)[C@H]1CCC2C3CCC4C[C@@H](O)CC[C@]4(C)C3CC[C@@]21C)C(C)C` (stereo partly drawn) [euspeclibcmpd1543] belongs -0.389; to `CC(C)C1CC[C@@H](C)CC1=O` (stereo partly specified) [euspeclibcmpd1630], -0.168; to `CO[C@@]1(NC(=O)CSCC#N)C(=O)N2C(C(=O)O)=C(CSc3nnnn3C)CSC21` (stereo partly specified) [euspeclibcmpd2252], 1.04.
The result for `COc1cc([C@@H]2c3cc4c(cc3C(O[C@@H]3O[C@@H]5CO[C@@H](c6cccs6)OC5[C@H](O)[C@H]3O)C3COC(=O)C32)OCO4)cc(OC)c1O` (stereo partly specified) [euspeclibcmpd647] reads 8.51 (active); that for `Oc1cc2c(cc1O)C1c3ccc(O)c(O)c3OCC1(O)C2` (stereo unspecified) [euspeclibcmpd1605], -0.437; that for `CC1=C(/C=C/C(C)=C/C=C/C(C)=C/CO)C(C)(C)CCC1` [euspeclibcmpd419], -0.0835.
Take `NC(Cc1cc(I)c(Oc2cc(I)c(O)c(I)c2)c(I)c1)C(=O)O` (stereo unspecified) [euspeclibcmpd345]: the “Srxn1-GFP intensity median modified Z-score” value was -0.572.
To `O=C(O)c1ccccc1Nc1ccccc1` [euspeclibcmpd1737] belongs -0.16; to `c1coc(CN=c2[nH]cnc3[nH]cnc23)c1` [euspeclibcmpd1534], 0.144; to `CNC(Cc1ccccc1)C(=O)O` (stereo unspecified), 1.21.
As for `CCN(CC)CCOc1ccc(/C(=C(\Cl)c2ccccc2)c2ccccc2)cc1` [euspeclibcmpd69], the “Srxn1-GFP intensity median modified Z-score” value is -1.55.
The result for `C[C@@H]1CN(c2c(F)c(F)c3c(=O)c(C(=O)O)cn(C4CC4)c3c2F)C[C@H](C)N1` [euspeclibcmpd981] reads -0.465.
`COC(=O)[C@@]1(C)CCC[C@]2(C)c3ccc(O)c(C(C)C)c3CCC12` (stereo partly specified) [euspeclibcmpd1676]: the “Srxn1-GFP intensity median modified Z-score” value was 1.46.
On to `Cc1ccc2cccc(OC(=O)c3ccccc3)c2n1`, for which the “Srxn1-GFP intensity median modified Z-score” value is 1.25.
With `CC(C)=CCc1c2c(c3occ(-c4ccc(O)cc4)c(=O)c3c1O)C=CC(C)(C)O2` [euspeclibcmpd1709], the “Srxn1-GFP intensity median modified Z-score” value is 1.14.
To `c1ccc(C(c2ccccc2)(c2ccccc2)n2ccnc2)cc1` belongs 1.95.
The result for `COc1cccc2c(O)c3c(O)c4c(c(O)c3c(O)c12)=C(OC1C[C@H](N)[C@H](O)[C@H](C)O1)C[C@](O)(C(=O)CO)C=4` (stereo partly specified) [euspeclibcmpd2291] reads 0.455; that for `CC(=O)OC1CCC2(C)C(=CCC3C2CCC2(C)C(C(=O)O)CCC32)C1` (stereo unspecified), 0.226; that for `COC(=O)C1=C(C)N=C(C)C(C(=O)OC)C1c1ccccc1[N+](=O)[O-]` (stereo unspecified) [euspeclibcmpd208], -0.363.
To `O=c1cc(-c2ccccc2)oc2cccc(O)c12` [euspeclibcmpd2071] belongs -0.0825.
As to `CCC(=O)O[C@]1(C(=O)CCl)[C@@H](C)CC2C3CC=C4CC(=O)C=C[C@]4(C)[C@@]3(F)[C@@H](O)C[C@@]21C` (stereo partly drawn) [euspeclibcmpd633], the “Srxn1-GFP intensity median modified Z-score” value is 0.492.
In the case of `COc1cc(/C=C/C(=O)N2CC=CCC2=O)cc(OC)c1OC` [euspeclibcmpd1434], the “Srxn1-GFP intensity median modified Z-score” value was 1.01.
Take `O=C(O)C(O)[C@H](O)[C@H](O)[C@H](O)[C@H](O)CO` (stereo partly specified) [euspeclibcmpd2445]: the “Srxn1-GFP intensity median modified Z-score” value is -0.00236.
On to `CNC(=O)CN1CCC(NC(=O)NCc2ccc(C)n2C)CC1`, for which the “Srxn1-GFP intensity median modified Z-score” value is 0.3.
In the case of `CN=C(C[N+](=O)[O-])NCCSCc1csc(CN(C)C)n1` [euspeclibcmpd900], the “Srxn1-GFP intensity median modified Z-score” value was -0.00145.
To `O=C(C=Cc1ccc(O)cc1)c1ccccc1O` [euspeclibcmpd2063] belongs -0.0605; to `Cc1onc(-c2ccccc2Cl)c1C(=O)NC1C(=O)N2C1SC(C)(C)C2C(=O)O` (stereo unspecified) [euspeclibcmpd2381], -0.0695.
The result for `CN1CCN(CC/C=C2\c3ccccc3Sc3ccc(S(=O)(=O)N(C)C)cc32)CC1` [euspeclibcmpd294] reads 4.72 (active); that for `N=C(N)NC(=O)c1nc(Cl)c(=N)[nH]c1N` [euspeclibcmpd18], 1.07.
To `N=c1ccn([C@H]2CC[C@@H](CO)O2)c(=O)[nH]1` [euspeclibcmpd485] belongs -0.378; to `O=c1[nH]c(=O)n(C2C[C@@H](O)[C@@H](CO)O2)cc1F` (stereo partly drawn) [euspeclibcmpd516], 1.56.
With `CCCCOC(=O)c1ccc(N)cc1` [euspeclibcmpd342], the “Srxn1-GFP intensity median modified Z-score” value was 0.38.
As for `CCC(C)n1ncn(-c2ccc(N3CCN(c4ccc(OC[C@H]5CO[C@](Cn6cncn6)(c6ccc(Cl)cc6Cl)O5)cc4)CC3)cc2)c1=O` (stereo partly drawn) [euspeclibcmpd951], the “Srxn1-GFP intensity median modified Z-score” value was 2.71 (active).
Consider `O=c1c2ccccc2[nH]c2ccccc12`, for which the “Srxn1-GFP intensity median modified Z-score” value is 0.588.
Regarding `CC1CCN(CCCC(=O)c2ccc(F)cc2)CC1` [euspeclibcmpd1905], the “Srxn1-GFP intensity median modified Z-score” value was 1.19.
The result for `COC(=O)N=c1[nH]c2ccc([S+]([O-])c3ccccc3)cc2[nH]1` (stereo unspecified) [euspeclibcmpd738] reads -0.824; that for `N=c1ccn(C2CSC(CO)O2)c(=O)[nH]1` (stereo unspecified) [euspeclibcmpd613], -0.762.
To `CC(=O)Oc1ccc(O)cc1` [euspeclibcmpd2324] belongs 5.59 (active); to `NC(=O)CN1CCCCCCC1=O`, 0.32.
With `C1N2CN3CN1CN(C2)C3` [euspeclibcmpd187], the “Srxn1-GFP intensity median modified Z-score” value is 9.99 (active).
To `CCCSc1ccc2[nH]c(=NC(=O)OC)[nH]c2c1` [euspeclibcmpd630] belongs 3.71 (active); to `COc1c(CC(=O)c2cc3c(cc2O)OC(C)(C)C(O)C3)ccc2c1C=CC(C)(C)O2` (stereo unspecified) [euspeclibcmpd1608], 7.77 (active).
On to `Clc1ccc(COC(Cn2ccnc2)c2ccc(Cl)cc2Cl)cc1` (stereo unspecified) [euspeclibcmpd413], for which the “Srxn1-GFP intensity median modified Z-score” value is 15.1 (active).
The result for `COC1=C(C)C2CC(=O)O[C@@H]3C[C@H]4C(C)=CC(OC)C(=O)[C@]4(C)C(C1=O)[C@]23C` (stereo partly specified) [euspeclibcmpd1498] reads 0.142; that for `COc1ccc(-c2coc3cc(O)ccc3c2=O)c(OC)c1` [euspeclibcmpd1838], 1.83.
To `CCCCCCCCCCCCCCCC(=O)OC[C@H](NC(=O)C(Cl)Cl)[C@H](O)c1ccc([N+](=O)[O-])cc1` [euspeclibcmpd52] belongs 0.231; to `O=C(C=Cc1ccc(O)cc1)c1ccc(O)cc1O` [euspeclibcmpd1984], 13.1 (active).
To `CC=C(C1=CC(=O)C=CC1=O)c1ccccc1` [euspeclibcmpd1643] belongs 1.51; to `CC(=O)C1CCC2C3=CC=C4CC(=O)CC[C@@]4(C)C3CC[C@]12C` (stereo partly specified) [euspeclibcmpd815], 1.45.
